SW480 rerep: A quantitative high throughput screen for small molecules that induce DNA re-replication in SW480 colon adenocarcinoma cells; SW480 DNA re-replication, Hoechst DNA content imaging, 48 h; Potency, µM (series often up to 46.1 µM), inactives show at the top dose re-replication activation, hits mostly activators; actives 1.8% (n = 340,000); also: % of control where 0% means no effect; nearly all actives have a fitted effect of over 55% in size
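DNA re-replication was detected as more nuclei of elevated Hoechst intensity after 48 hr exposure to compound (23 nL pinned per well of 250 cells).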
KB-V1 cytotox: qHTS assay for MDR1-selective chemotherapeutics: Primary screen using the drug-selected MDR subline cells KB-V1; KB-V1 MDR cells viability, CellTiter-Glo, 72 h; Potency, µM (series often up to 46.1 µM), actives largely listed as cytotoxic; actives 3.4% (n = 400,000); AID 1347076, 2019; also: % is scaled to controls: 0 for no effect and ±100 for the full control effect; nearly all actives have a fitted effect of over 60% in size
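In this primary screen, KB-V1 cells overexpressing P-gp are incubated with library compounds (lowest to highest concentration) for 72 h at 37 degrees C before a luminescent ATP viability read.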
HT1080NT lethal: qHTS for induction of synthetic lethality in tumor cells producing 2HG: qHTS for the HT-1080-NT fibrosarcoma cell line | Potency, µM (doses to about 46.1 µM), without a hit: at the top dose activity, negative = less viability, hits mostly cytotoxic | HT-1080-NT fibrosarcoma viability, CellTiter-Glo ATP luminescence, 48 h | actives 1.6% (n = 360,000);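 also: NT is the 2HG producing partner of a matched IDH1 knockdown line; 0% = DMSO-treated cells and -100% = media-only wells without cells; nearly all actives have a fitted effect of over 55% in size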
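Viability by CellTiter-Glo luminescence after 48 h compound exposure at 37C of HT-1080-NT cells (750/well, RPMI, 5% FBS). % activity scaled between DMSO wells and medium-only wells, then curve-fitted and categorized by curve class.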
MCF10A rerep: A quantitative high throughput screen for small molecules that induce DNA re-replication in MCF 10a normal breast cells; Potency, µM (titrated, usually from 46.1 µM), for inactives: top-dose activity, positive = re-replication, actives largely listed as activators; MCF 10A DNA re-replication, Hoechst nuclear intensity, 48 h; AID 624296, 2012; actives 2.9% (n = 350,000); also: % of control where 0% means no effect; nearly all actives have a fitted effect of over 50% in size
KB-3-1 cytotox: qHTS assay for MDR1-selective chemotherapeutics: Primary screen using the parental adenocarcinoma cell KB-3-1; AID 1347075, 2019; Potency, µM (titrated, usually from 46.1 µM), hits mostly cytotoxic; KB-3-1 viability, CellTiter-Glo ATP luminescence, 72 h; actives 1.4% (n = 400,000); also: % is scaled to controls: 0 for no effect and ±100 for the full control effect; nearly all actives have a fitted effect of over 60% in size
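KB-3-1 cells, DMEM (no phenol red) + 10% FBS; compound by pin transfer, 72 h, 37 °C. Readout: CellTiter-Glo luminescence after 10 min. Data normalized, curve-fitted.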
HT1080 IDH1KD tx: qHTS for induction of synthetic lethality in tumor cells producing 2HG: qHTS for the HT-1080-IDH1KD cell line; HT-1080 IDH1 knockdown viability, ATP luminescence, 48 h; actives 2% (n = 360,000); Potency, µM (titrated, usually from 46.1 µM), inactives show at the highest dose activity, negative = toxicity, hits mostly cytotoxic; AID 686971, 2013;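 also: 0% = DMSO wells and -100% = cell-free medium wells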
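Assay cells: HT-1080 with IDH1 knockdown, 750 per well, RPMI/5% FBS. Exposure: 48 h at 37 °C following 2 h pre-incubation. Read: CellTiter-Glo luminescence; fitted concentration-response, curve class assigned.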
* hit, by the source's call; i = inactive; ? = inconclusive; . = not tested or not shown; [ ] = dose if it differs, or a comment. Shown are actives, neighbours in structure and some others; about 7.9% of the full set was active somewhere. Calls follow the shape of the dose curve; as a rule, active = well fitted curve in the direction sought with a large enough effect; inconclusive = small, poorly fitted or top-dose-only effect, or another doubt; inactive = no such curve, though single readings can be large; an effect the other way counts as inactive or inconclusive. Potency is read from the fitted curve at half-maximal effect.

SMILES	SW480 rerep	KB-V1 cytotox	HT1080NT lethal	MCF10A rerep	KB-3-1 cytotox	HT1080 IDH1KD tx
O=C(Nc1ccc(F)cc1)C(c1cc2ccccc2o1)N1CCN(c2cccc(C(F)(F)F)n2)CC1 (configuration not stated)	.	i	24%	.	i	17%
Cc1ccccc1NC(=O)c1sc2nc(-c3cc4ccccc4oc3=O)[nH]c(=O)c2c1C	.	?	.	.	i	.
N#Cc1nc(/C=C/c2ccccc2)oc1NCCCN1CCOCC1	?	?	-8%	23µM*	i	-7%
COc1ccc(S(=O)(=O)N2CCN(C(=O)NC3CCCCC3)CC2)cc1OC	1%	16µM*	-2%	4%	i	-1%
CCOc1ccc(N/C(N)=N/c2nc(CSc3nnc(C)s3)cc(=O)[nH]2)cc1	?	?	0.21µM*	?	0.73µM*	0.92µM*
Cc1ccc(C(=O)NC(C)C2CC3CCC2C3)cc1 (configuration not stated)	-11%	i	3%	?	i	4%
N=C1CCC(=N)c2c1c(O)c1ccccc1c2O	?	i	23µM*	4%	i	?
CCOC(=O)C1CCN(C(=O)Nc2ccc3nc(-c4ccco4)c(-c4ccco4)nc3c2)CC1	-6%	i	-3%	?	i	-3%
COc1ccc(CC(=O)N2CCc3cc(OC)c(OC)cc3C2COc2ccc(F)cc2)cc1 (configuration not stated)	.	7.3µM*	.	.	i	.
Cc1cccc2sc(N(CCN(C)C)C(=O)/C=C/c3cccs3)nc12	?	18µM*	?	23µM*	?	?
COc1cc(OC)c(C2=NOC(C(=O)Nc3cc(C)nn3-c3ccccc3)C2)cc1Cl (configuration not stated)	1%	18µM*	0%	1%	i	-6%
O=C1CC(c2nnc(Cc3ccc(F)cc3Cl)o2)CN1c1ccccc1 (configuration not stated)	.	i	.	.	i	.
COc1ccccc1NC(=O)c1sc2nc(C)c(C(=O)Nc3ccc(C)cc3C)c(-c3cccs3)c2c1N	.	?	.	.	i	.
CC(=O)NNc1nc(-c2ccccc2)c2cc(Cl)ccc2n1	.	i	-5%	.	i	0%
CCCCCC(O)(c1ccc(OC)cc1)C(CN1CCOCC1)c1ccccc1 (configuration not stated)	?	13µM*	?	16µM*	?	?
Cc1nc2ncnn2c(N2CCN(C(c3ccccc3)c3ccccc3)CC2)c1C	-3%	23µM*	-15%	?	i	?
O=S(=O)(c1ccccc1)c1nc(-c2cccc(Cl)c2)oc1NCc1ccccc1	.	i	.	.	i	.
C#CCN(C[C@@H]1[C@@H](OC(=O)NCC2CCCCC2)[C@@H](OC(=O)NCC2CCCCC2)Cn2c(=O)ccc(=O)n21)S(=O)(=O)c1ccc(C)cc1	.	i	5.2µM*	.	i	2.6µM*
O=C(COC(=O)/C=C/c1ccc([N+](=O)[O-])cc1)NCc1ccccc1	-4%	i	-2%	3%	i	0%
CCN(CC)S(=O)(=O)c1cc(-c2nnc(Nc3ccc(OC)c(C(N)=O)c3)c3ccccc23)ccc1C	.	i	.	.	i	.
CCn1c(NCc2cccc(Cl)c2)nc2ccccc21	.	i	.	.	i	.
O=C1CCCc2c1[nH]c1ccccc21	-3%	i	7%	13%	i	5%
